Source: PubChem (Buhrlage Lab, Dana-Farber Cancer Institute and Novartis Institutes for BioMedical Research (Cambridge, Mass))
USP8 inh = inhibitors of human USP8 deubiquitinase | hit rate 4.2% among 47,000 | Ubiquitin carboxyl-terminal hydrolase 8 (Homo sapiens), P40818 | purified USP8, Ub-rhodamine cleavage fluorescence, 30 min | inhibition, % at 20 µM
USP28 block = inhibitors of human USP28 deubiquitinase | Ubiquitin carboxyl-terminal hydrolase 28 (Homo sapiens), Q96RU2 | purified USP28, Ub-rhodamine cleavage fluorescence, 30 min | inhibition, % at 25 µM | hit rate 3% among 47,000 | AID 1645857, 2021
USP17 block = inhibitors of human USP17 deubiquitinase; hit rate 6.5% among 47,000; inhibition, % at 50 µM; purified USP17, Ub-rhodamine cleavage fluorescence, 3 h; Ubiquitin carboxyl-terminal hydrolase 17-like protein 5 (Homo sapiens), A8MUK1
USP10 block = inhibitors of human USP10 deubiquitinase | purified USP10, Ub-rhodamine fluorescence, 60 min | inhibition, % at 20 µM | hit rate 1.1% among 47,000
USP7 inh = inhibitors of human USP7 deubiquitinase; purified USP7, Ub-rhodamine cleavage fluorescence; inhibition, % at 20 µM; hit rate 0.3% among 47,000; AID 1645854, 2021
USP30 inh = inhibitors of human USP30 deubiquitinase. inhibition, % at 25 µM. hit rate 5.3% among 47,000. purified USP30, Ub-rhodamine cleavage fluorescence. Ubiquitin carboxyl-terminal hydrolase 30 (Homo sapiens), Q70CQ3
A number is an active result; i = inactive; nt = no result given. The list is not random: actives were taken first. Their share in the collection is about 13%. No stated cut-off is given here; in the data, active means inhibition above about 30%; inactive means the rest.

SMILES	USP8 inh	USP28 block	USP17 block	USP10 block	USP7 inh	USP30 inh
O=C(NCCOc1ccccc1)c1nc(-n2cnnc2)ccc1Br	i	i	i	i	i	i
COc1ccc(Cl)cc1NC(=O)COC(=O)c1cc2ccccc2oc1=O	70.4	i	i	i	i	i
CC1(c2ccc3c(c2)OCCCO3)NC(=O)N(Cc2cccc3ccccc23)C1=O (centres undefined)	i	i	i	i	i	i
Cc1cc(Cl)c2c(c1)[C@]1(C(=O)N2)N2CCC[C@H]2[C@@H](C(=O)c2cc3ccccc3o2)[C@]12C(=O)Nc1ccccc12	41	i	63	i	i	i
CN(Cc1ccc(Cl)cc1)Cc1cc(=O)c2cccc(F)c2[nH]1	i	i	i	i	i	i
O=C(NC1CCN(Cc2ccccc2)CC1)N1CCC(c2nc3ncccc3[nH]2)CC1	i	i	i	i	i	i
O=C(Cn1cc(S(=O)(=O)Cc2cccc(Cl)c2)c2ccccc21)N1CCCCC1	i	i	i	i	i	i
CC1=C(C(=O)N2CCOCC2)C(c2cccs2)n2c(nc3ccccc32)N1 (centres undefined)	i	i	i	i	i	i
CC1=C(C(=O)N2CCCCC2)C(c2ccc(F)cc2)n2c(nc3ccccc32)N1 (centres undefined)	i	i	i	i	i	i
Clc1ccc2nc3c(c(Nc4[nH]ncc4-c4ccccc4)c2c1)CCC3	i	i	i	i	i	i
O=S(=O)(Nc1ccc(O)cc1)c1ccc2oc3ccc(S(=O)(=O)Nc4ccc(O)cc4)cc3c2c1	i	i	54	i	i	34
CCCS(=O)(=O)Nc1ccc(-c2ccc3nnc(C)n3n2)cc1	i	i	i	i	i	i
CC(=O)N1CCc2cc(S(=O)(=O)NC(C(=O)Nc3nc4ccc(C)cc4s3)C(C)C)ccc21 (centres undefined)	30.5	i	i	i	i	i
O=C(O)c1ccccc1CN1C(=O)C2CCCN2C(=O)c2ccccc21 (centres undefined)	i	i	i	i	i	i
C[C@]12C(=O)N(Cc3ccco3)CC(=O)N1CC(c1ccc(Br)cc1)c1c2[nH]c2ccccc12 (some centres undefined)	i	i	34.0	i	i	i
Cc1cccc(N2CCN(C(=O)c3nnn(-c4ccc(F)cc4)n3)CC2)c1	i	56	i	i	i	i
O=C(CN(c1cc(C(F)(F)F)ccc1Cl)S(=O)(=O)c1ccccc1)NCc1ccccn1	i	i	i	i	i	i
Cc1cccc(C(C)C)c1NC(=O)CN1c2ccc(F)cc2-c2ccccc2S1(=O)=O	i	i	i	i	i	30
CCc1ccc2ncc(S(=O)(=O)c3ccccc3)c(N3CCCC3)c2c1	36.5	i	i	i	i	i
O=C(CCn1c(=S)oc2ccccc21)Nc1ccc(O)c(-c2nc3ccccc3o2)c1	33.3	i	i	i	i	i
O=c1[nH]c(-c2cccnc2)nc2c1CCN(Cc1[nH]c3ccccc3c1Cl)C2	37	i	i	i	i	i
CCC(=O)Nc1cccnc1-c1ccc(C(=O)Nc2ccc(C)cc2)cc1	i	i	nt	i	i	i
N#Cc1cc2c(nc1SCC(=O)NCc1ccccc1)CCCC2	i	i	59	i	i	i
O=C1CN(Cc2ccccc2)S(=O)(=O)c2ccccc2N1Cc1ccccc1F	i	i	i	i	i	i
Cc1ccc(C(=O)N2C[C@H](OCC3CCOCC3)[C@H]3COC[C@H]32)cn1	i	i	i	i	i	i
SMILES	USP8 inh	USP28 block	USP17 block	USP10 block	USP7 inh	USP30 inh
COc1ccc(-c2nc(-c3cccc(-c4ccn[nH]4)c3)no2)cc1F	i	i	i	i	i	i
CCC(=O)N1c2ccc(S(=O)(=O)NCC(=O)NCc3ccc(C)cc3)cc2CC1C (centres undefined)	i	i	i	i	i	34.2
O=C1c2ccccc2S(=O)(=O)N1Cc1ccc2nsnc2c1	i	35	i	i	i	i
COc1ccc(C2C3=C(CC(c4ccco4)CC3=O)Nc3ccccc3N2C(=O)C(F)(F)F)cc1OC (centres undefined)	i	i	i	i	i	i
Cc1ccc(NC(=O)CC2C(=O)N(Cc3cccnc3)c3nc4ccccc4n32)c(C)c1 (centres undefined)	i	i	39	i	i	i
COc1ccc(NC(=O)Cn2c(CSc3ccc(C)cc3)nc3ccccc32)cc1	i	i	54	i	i	i
CC(=O)N1CC2(CCN(C(=O)C(C)(C)C)CC2)Nc2ccccc21	31.7	i	i	i	i	i
Cc1c(C(=O)Nc2cccc(C(F)(F)F)c2)cnn1-c1ccccn1	i	i	55.2	i	i	i
Cc1noc(C)c1CNC(=O)c1nc(Cc2c[nH]c3ccccc23)no1	i	i	i	i	i	i
Cc1ccc(-c2nc(SCC(=O)N3CCCC3)c3c(=O)n(C)c(=O)n(C)c3n2)cc1	i	i	i	i	i	39.4
O=C(Nc1ccc(Br)cc1F)c1cc(S(=O)(=O)NCCc2ccccc2)ccc1F	i	i	i	i	i	36
CCCOC(=O)Cc1c(O)c2ccccc2n(C)c1=O	i	i	i	i	i	i
COc1cc2c(C#N)c(OC)nc3c2c(n1)NC(C)(c1ccc(Br)cc1)N3 (centres undefined)	85	i	i	i	i	i
FC(F)(F)c1cccc(SCCOc2ccccc2)c1	i	i	i	i	i	i
COc1cccc(C(=O)Cn2nc3n(CCC(C)C)c(=O)c4sccc4n3c2=O)c1	i	i	i	i	i	i
Cc1ccc2cnn(CC(=O)N3CCc4ccccc43)c2c1	i	i	i	i	i	i
O=C(CN(c1cc(C(F)(F)F)ccc1Cl)S(=O)(=O)c1ccccc1)NCc1ccco1	32.0	i	i	i	i	i
Cc1ccc(NC(=O)c2cn(-c3ccc(S(=O)(=O)N4CCCC4)cn3)cn2)cc1	i	i	i	i	i	i
CC(=O)Nc1ccc(C(=O)NCc2ccccc2F)c(N2CCCCC2)c1	i	37	i	i	i	i
COc1ccc(C(=O)O)cc1S(=O)(=O)N1CCCc2ccccc21	80.4	i	42.1	i	i	i
Cc1ccc(CNC(=O)c2cnn(-c3ccc(Cl)cc3)c2C2CCNCC2)cc1	i	i	i	i	i	i
Cc1c(Cl)cccc1Nc1nc2c(S(=O)(=O)c3ccccc3)nnn2c2ccc(Cl)cc12	i	nt	56.7	i	i	nt
